# Experiments:
# Conditions in all cases: concentration: 1 μM, replicates: in singlicate; n = 1
# [1] = system: PRKX
# [2] = system: PRP4
# [3] = system: T1, PYK2
# T1 construct: gene PTK2B
# [4] = system: QSK
# [5] = system: RAF1
# [6] = system: RET
# [7] = system: RIOK1
# [8] = system: RIOK2
# [9] = system: RIOK3
# [10] = system: RIPK1
# 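Also: KINOMEscan kinase panel screen.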
SMILES,%Inh [1],%Inh [2],%Inh [3],%Inh [4],%Inh [5],%Inh [6],%Inh [7],%Inh [8],%Inh [9],%Inh [10]
CCC(=O)c1c(-c2ccccc2)c2cc(Cl)ccc2c(=O)n1Cc1cc(S(C)(=O)=O)n(CC(N)=O)n1,0%,38%,0%,0%,11%,1%,1%,0%,0%,0%
Cc1c(Cn2c(C)nn3c(=O)cc(N4CCO[C@H](C)C4)nc23)cccc1C(F)(F)F [GSK2373690],29%,26%,1%,14%,19%,6%,15%,17%,27%,1%
COC(=O)c1c(-c2ccccc2)c2cc(C)ccc2c(=O)n1Cc1ccccc1,0%,4%,0%,0%,66%,13%,3%,0%,0%,0%
Fc1cccc(CSc2nnc(-c3ccc4c(c3)CCO4)o2)c1,7%,0%,8%,0%,2%,0%,0%,5%,8%,3%
O=C(NCCNc1ccnc(Nc2ccc(F)cc2)n1)Nc1ccc2c(c1)OCO2 [GSK1379882],30%,47%,9%,0%,5%,0%,15%,0%,15%,25%
Cc1cccc(-c2cc(-c3c[nH]nc3-c3ccccn3)ccn2)c1 [GW679395],12%,22%,0%,3%,3%,48%,6%,0%,0%,0%
CCCC(=O)Nc1n[nH]c2ncc(-c3cccc4ccccc34)cc12 [SB-642057],12%,26%,0%,13%,9%,33%,19%,0%,0%,0%
Cn1c(=O)c(F)c(Nc2ccc(I)cc2F)c2c(=O)n(OC[C@H](O)CO)cnc21,0%,0%,17%,0%,37%,11%,5%,0%,23%,0%

# From article PMC5540273 (PLoS ONE, 2017)
